Assay [1] in a line: qHTS of pediatric cancer cell lines to identify multiple opportunities for drug repurposing: Primary screen for NB-EBc1 cells (AID 1347095). Also: potency is read from the fitted curve at half-maximal effect. The gist of the method:
(§1)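 Viability was measured as metabolically active cells after 48 hours of treatment, read by CellTiter-Glo luminescence. Compounds were tested at multiple final concentrations, giving concentration-response curves.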

Assay [2] in a line: qHTS of pediatric cancer cell lines to identify multiple opportunities for drug repurposing: Primary screen for Saos-2 cells (AID 1347097). Also: nearly all actives have a fitted effect of over 40% in size. Also: potency is read from the fitted curve at half-maximal effect. The gist of the method: as §1
A general note: qHTS replaces the single test concentration by a dilution series.

The nature of assay [3]: qHTS of pediatric cancer cell lines to identify multiple opportunities for drug repurposing: Primary screen for SK-N-SH cells (AID 1347098). Also: nearly all actives have a fitted effect of over 65% in size. Also: potency is read from the fitted curve at half-maximal effect. The gist of the method: (§2)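 Cells (500-1,000/well) rested 5 h, then received compounds for 48 h; metabolically active cells were measured by CellTiter-Glo luminescence. Final concentrations spanned up to 46 µM (MIPE, 11-point) or 0.59 nM-46 µM (NPC, 8-point) in primary screens, 11-point in follow-ups.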

Assay [4] can be described thus: qHTS of pediatric cancer cell lines to identify multiple opportunities for drug repurposing: Primary screen for NB1643 cells (AID 1347099). Also: nearly all actives have a fitted effect of over 50% in size. Also: potency is read from the fitted curve at half-maximal effect. The gist of the method:
as §1

The nature of assay [5]: qHTS of pediatric cancer cell lines to identify multiple opportunities for drug repurposing: Primary screen for LAN-5 cells (AID 1347100). Also: potency is read from the fitted curve at half-maximal effect. The gist of the method: (§3)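 Viability after 48 h compound treatment at 37C, 500-1,000 cells/well, read as ATP luminescence with CellTiter-Glo. Primary screens used 11-point (MIPE, 0.78 nM-46 µM) or 8-point (NPC, 0.59 nM-46 µM) final concentrations; follow-up screens used 11-point dilutions.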

Assay [6] in a line: qHTS of pediatric cancer cell lines to identify multiple opportunities for drug repurposing: Primary screen for BT-12 cells (AID 1347101). Also: nearly all actives have a fitted effect of over 25% in size. Also: potency is read from the fitted curve at half-maximal effect. The gist of the method:
as §2

The nature of assay [7]: qHTS of pediatric cancer cell lines to identify multiple opportunities for drug repurposing: Primary screen for Rh18 cells (AID 1347102). Also: nearly all actives have a fitted effect of over 65% in size. Also: potency is read from the fitted curve at half-maximal effect. The gist of the method:
as §3

A short description of assay [8]: qHTS of pediatric cancer cell lines to identify multiple opportunities for drug repurposing: Primary screen for OHS-50 cells (AID 1347103). Also: nearly all actives have a fitted effect of over 40% in size. Also: potency is read from the fitted curve at half-maximal effect. The gist of the method:
as §2

Assay [9] is described as follows: qHTS of pediatric cancer cell lines to identify multiple opportunities for drug repurposing: Primary screen for RD cells (AID 1347104). Also: nearly all actives have a fitted effect of over 55% in size. Also: potency is read from the fitted curve at half-maximal effect. The gist of the method: as §1
Assay [10] is described as follows: qHTS of pediatric cancer cell lines to identify multiple opportunities for drug repurposing: Primary screen for MG 63 (6-TG R) cells (AID 1347105). Also: nearly all actives have a fitted effect of over 50% in size. Also: potency is read from the fitted curve at half-maximal effect. The gist of the method: as §1
Assay [11] is described as follows: qHTS of pediatric cancer cell lines to identify multiple opportunities for drug repurposing: Primary screen for control Hh wild type fibroblast cells (AID 1347106). Also: nearly all actives have a fitted effect of over 55% in size. Also: potency is read from the fitted curve at half-maximal effect. The gist of the method: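 Cells (500-1,000/well) in growth media were settled 5 h at 37 degrees C, then given compounds for 48 h. Viability was read as CellTiter-Glo luminescence. Primary runs used MIPE at 11 points (0.78 nM-46 µM) and NPC at 8 points (0.59 nM-46 µM); follow-ups used 11 points.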

Assay [12] can be described thus: qHTS of pediatric cancer cell lines to identify multiple opportunities for drug repurposing: Primary screen for Rh30 cells (AID 1347107). Also: series mostly up to about 46 µM; nearly all actives have a fitted effect of over 75% in size. The gist of the method:
as §3

A short description of assay [13]: qHTS of pediatric cancer cell lines to identify multiple opportunities for drug repurposing: Primary screen for Rh41 cells (AID 1347108). Also: nearly all actives have a fitted effect of over 70% in size. Also: potency is read from the fitted curve at half-maximal effect. The gist of the method: as §1
Assay [14] can be described thus: qHTS of pediatric cancer cell lines to identify multiple opportunities for drug repurposing: Primary screen for U-2 OS cells (AID 1347096). Also: nearly all actives have a fitted effect of over 50% in size. The gist of the method:
as §3

Assay [15] can be described thus: qHTS of pediatric cancer cell lines to identify multiple opportunities for drug repurposing: Confirmatory screen for A673 cells (AID 1347110). Also: potency is read from the fitted curve at half-maximal effect; nearly all actives have a fitted effect of over 65% in size. The gist of the method:
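A673 cells seeded at 500-1,000 cells/well, rested 5 h, then dosed; primary MIPE 11-point (0.78 nM to 46 µM), NPC (0.59 nM to 46 µM); confirmatory 11-point. CellTiter-Glo luminescence after 48 h.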

The nature of assay [16]: qHTS of pediatric cancer cell lines to identify multiple opportunities for drug repurposing: Confirmatory screen for SK-N-MC cells (AID 1347111).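 Also: potency is read from the fitted curve at half-maximal effect; cells exposed to compound for 48 h before the readout; nearly all actives have a fitted effect of over 70% in size.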 The gist of the method: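 SK-N-MC cells at 500-1,000 cells/well in growth media were pre-incubated 5 h, then exposed to compounds at 11-point dilutions for 48 h at 37 degrees C, 5% CO2. Viability was read as CellTiter-Glo luminescence.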

A short description of assay [17]: qHTS of pediatric cancer cell lines to identify multiple opportunities for drug repurposing: Confirmatory screen for DAOY cells (AID 1347114). Also: nearly all actives have a fitted effect of over 65% in size. Also: potency is read from the fitted curve at half-maximal effect. The gist of the method: (§4)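 Viability measured as metabolically active cells via CellTiter-Glo luminescence following 48 hours of compound exposure, 11-point dilutions in confirmatory testing. 500-1,000 cells/well plated 5 hours before dosing; controls were DMSO and 2.3 µM bortezomib.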

A short description of assay [18]: qHTS of pediatric cancer cell lines to identify multiple opportunities for drug repurposing: Confirmatory screen for SJ-GBM2 cells (AID 1347116). Also: nearly all actives have a fitted effect of over 60% in size. Also: potency is read from the fitted curve at half-maximal effect. The gist of the method: as §4
A short description of assay [19]: qHTS of pediatric cancer cell lines to identify multiple opportunities for drug repurposing: Confirmatory screen for NB1643 cells (AID 1347109). Also: potency is read from the fitted curve at half-maximal effect; nearly all actives have a fitted effect of over 45% in size. The gist of the method:
as §3

Assay [20] can be described thus: qHTS of pediatric cancer cell lines to identify multiple opportunities for drug repurposing: Confirmatory screen for LAN-5 cells (AID 1347113). Also: nearly all actives have a fitted effect of over 65% in size. Also: potency is read from the fitted curve at half-maximal effect. The gist of the method:
as §3

Where “and” joins values, the source holds several entries; their conditions need not be identical. Equal values may be shown once. Inconclusive results are not listed. Calls of active or inactive are those of the source. Calls follow the shape of the dose curve; as a rule, active = well fitted curve in the direction sought with a large enough effect; inconclusive = small, poorly fitted or top-dose-only effect, or another doubt; inactive = no such curve, though single readings can be large; an effect the other way counts as inactive or inconclusive.

For the compound `CC(C)C1CCC(C(=O)N[C@H](Cc2ccccc2)C(=O)O)CC1` (stereo partly specified), the Potency entry in [1], in [2], in assay [3], in assay [4], in assay [5] and in [6] was “inactive” throughout. The Potency result in assay [7], in assay [8], in assay [9], in [10], in assay [11] and in [12] was “inactive” throughout. Moreover, in assay [13], the Potency result was “inactive”.
Turning to `COc1ccccc1OCC(O)COC(N)=O` (stereo unspecified), the Potency result in assay [1], in assay [2], in [3], in [4], in [5] and in assay [6] was “inactive” each time. Further, the Potency result in assay [7], in assay [8], in assay [9], in [10], in assay [11] and in [12] was “inactive” throughout. In [13], the Potency entry is “inactive”.
For `S=P(N1CC1)(N1CC1)N1CC1`, the Potency in [1] was 1.05 µM (active); in [4] it was 93.5 nM (active); in assay [5], 18.7 µM (active); in assay [8], 24.3 µM (active); in assay [15], 0.928 µM (active); in assay [16] it was 3.69 µM (active). Besides, the Potency result in assay [14], in assay [3], in [6], in assay [7], in assay [9] and in [10] was “inactive” throughout. Besides, the Potency result in assay [11], in [13], in assay [17] and in assay [18] was “inactive” throughout.
Take `CCN(CC)CCn1c(=O)c(Cc2ccc(OC)cc2)nc2ccccc21`: the Potency entry in [1], in assay [2], in [3], in [4], in [5] and in assay [6] was “inactive” in each case. Also, the Potency entry in assay [7], in [8], in assay [9], in assay [10], in assay [11] and in [12] was “inactive” in each case. Further, in assay [13], the Potency entry was “inactive”.
Take `Nc1nc(=S)c2[nH]cnc2[nH]1`: the Potency in [1] was 0.743 µM (active); in [2], 7.5 µM (active) and 4.69 µM (active); in assay [3] it was 6.87 µM (active) and 5.41 µM (active); in assay [4], 2.99 µM (active) and 3.32 µM (active); in assay [5] it was 2.35 µM (active); in assay [6] it was 8.71 µM (active) and 7.69 µM (active). The Potency in [7] was 13.3 µM (active); in assay [8] it was 872 nM (active) and 1.72 µM (active); in assay [19], 5.85 µM (active) and 4.14 µM (active); in [15] it was 2.61 µM (active) and 1.65 µM (active); in assay [16] it was 11.7 µM (active) and 7.37 µM (active); in [20], 2.93 µM (active) and 2.33 µM (active). In addition, the Potency was 2.61 µM (active) and 1.47 µM (active) in [17]; 5.22 µM (active) in [18]. Also, the Potency entry in assay [10] and in assay [11] was “inactive” throughout.
On to `CN1CCN(c2c(F)cc3c(=O)c(C(=O)O)cn4c3c2OCN4C)CC1`, for which the Potency result in assay [1], in assay [2], in assay [3], in assay [4], in [5] and in assay [6] was “inactive” in each case. Also, the Potency result in assay [7], in assay [8], in assay [9], in assay [10], in [11] and in [13] was “inactive” in each case.
As to `O=S(=O)(c1cccc2cnccc12)N1CCCNCC1`, the Potency result in [1], in assay [14], in assay [4], in assay [5], in [6] and in [7] was “inactive” throughout. The Potency result in [8], in assay [9], in assay [10], in assay [11], in assay [12] and in assay [13] was “inactive” in each case.
As to `Oc1c(Cl)cc(Cl)c2cccnc12`, the Potency in [1] is 2.99 µM (active) and 7.43 µM (active); in assay [2], 16.6 µM (active); in assay [3], 3.86 µM (active) and 30.4 µM (active); in assay [4] it was 2.66 µM (active) and 6.62 µM (active); in [5], 5.96 µM (active) and 18.7 µM (active); in assay [6] it was 27.6 µM (active) and 30.6 µM (active). The Potency is 12.3 µM (active) and 27.3 µM (active) in assay [8]; 5.31 µM (active) and 26.4 µM (active) in assay [9]; 6.68 µM (active) and 11.8 µM (active) in assay [10]; 23.5 µM (active) in assay [13]; 18.5 µM (active) in assay [19]; 8.27 µM (active) in [15]. The results for the Potency in assay [16] and in [20] were 13.1 µM (active) and 14.7 µM (active), respectively. In assay [11], the Potency result was “inactive”.
With `CC(=O)CC(c1ccccc1)c1c(O)c2ccccc2oc1=O` (stereo unspecified), the Potency result in [1], in assay [2], in [3], in assay [4], in assay [5] and in [6] was “inactive” throughout. The Potency entry in assay [7], in assay [8], in assay [9], in assay [10], in assay [11] and in assay [13] was “inactive” each time.
As for `CN(C)c1ccc(C(=C2C=CC(=[N+](C)C)C=C2)c2ccc(N(C)C)cc2)cc1`, the Potency in assay [1] was 2.99 µM (active) and 935 nM (active); in assay [2] it was 2.11 µM (active) and 418 nM (active); in [3] it was 1.09 µM (active) and 2.41 µM (active); in assay [4], 3.35 µM (active) and 7.43 µM (active); in assay [5], 1.68 µM (active) and 526 nM (active); in assay [6] it was 1.38 µM (active) and 611 nM (active). The Potency in assay [7] is 750 nM (active) and 332 nM (active); in assay [8] it was 978 nM (active) and 217 nM (active); in [9], 1.88 µM (active) and 662 nM (active); in [10], 2.66 µM (active) and 1.48 µM (active); in [11], 8.41 µM (active) and 2.64 µM (active); in [13], 6.68 µM (active) and 1.66 µM (active). For the same compound, the Potency in [19] is 1.17 µM (active); in assay [15], 1.47 µM (active); in assay [16], 0.737 µM (active); in assay [20], 1.17 µM (active); in [17], 737 nM (active); in [18], 1.17 µM (active).
`OCc1ccc(-c2nn(Cc3ccccc3)c3ccccc23)o1`: the Potency entry in assay [1], in assay [14], in [3], in assay [4], in [5] and in assay [6] was “inactive” each time. Also, the Potency entry in assay [7], in [9], in assay [10], in assay [11] and in assay [12] was “inactive” throughout. The Potency in assay [8] was 1.72 µM (active).
For the compound `CNS(=O)(=O)Cc1ccc2[nH]cc(CCN(C)C)c2c1`, the Potency entry in assay [1], in [2], in [3], in [4], in assay [5] and in assay [6] was “inactive” throughout. Further, the Potency result in assay [7], in [8], in [9], in assay [10], in [11] and in assay [13] was “inactive” throughout.
As for `NC(=O)c1cccnc1`, the Potency result in assay [1], in [14], in assay [3], in assay [4], in [5] and in assay [6] was “inactive” each time. The Potency result in [7], in assay [8], in assay [9], in [10], in assay [11] and in assay [12] was “inactive” throughout. The Potency result in [13], in assay [20] and in assay [17] was “inactive” in each case. Further, the Potency in assay [15] was 13.1 µM (active); in assay [16], 14.7 µM (active).
